Bioassay records (PubChem BioAssay)
LMNA splice mod – LMNA splicing modulation. Potency, µM (series often up to 46.1 µM), inactives show top-dose ratio change, negative = inhibition, actives largely listed as inhibitors. AID 1487. HeLa LMNA splicing GFP/RFP minigene ratio, 48 h. 200,000 tested, 0.01% active; active = well fitted inhibition curve with a large enough effect in the signal ratio, with a control signal flat, not every such curve was filed as active; inconclusive = small, poorly fitted or top-dose-only effect, or effect the other way, or a change in a side signal; the % refers to the signal ratio; also: % is scaled to controls: 0 for no effect and ±100 for the full control effect
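Read-out is the ratio of GFP to DsRed2 object intensity, acquired by 488 nm laser-scanning cytometry on HeLa lamin A-EGFP minigene reporter cells. Compound incubation 48 hrs at 37 °C in Opti-MEM with 2% FBS; DMSO 0.5% final.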
ALDH1A1 inh – inhibitors of human aldehyde dehydrogenase 1A1; AID 1030; Purified ALDH1A1, NADH fluorescence, propionaldehyde substrate; Potency, µM (doses to about 75.3 µM), for the others: at the highest dose activity, negative = inhibition, usual class: inhibitors; 220,000 tested, 7.3% active;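 also: plate controls were no enzyme wells and a reference inhibitor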
Target sequence (P00352 whole entry, looked up): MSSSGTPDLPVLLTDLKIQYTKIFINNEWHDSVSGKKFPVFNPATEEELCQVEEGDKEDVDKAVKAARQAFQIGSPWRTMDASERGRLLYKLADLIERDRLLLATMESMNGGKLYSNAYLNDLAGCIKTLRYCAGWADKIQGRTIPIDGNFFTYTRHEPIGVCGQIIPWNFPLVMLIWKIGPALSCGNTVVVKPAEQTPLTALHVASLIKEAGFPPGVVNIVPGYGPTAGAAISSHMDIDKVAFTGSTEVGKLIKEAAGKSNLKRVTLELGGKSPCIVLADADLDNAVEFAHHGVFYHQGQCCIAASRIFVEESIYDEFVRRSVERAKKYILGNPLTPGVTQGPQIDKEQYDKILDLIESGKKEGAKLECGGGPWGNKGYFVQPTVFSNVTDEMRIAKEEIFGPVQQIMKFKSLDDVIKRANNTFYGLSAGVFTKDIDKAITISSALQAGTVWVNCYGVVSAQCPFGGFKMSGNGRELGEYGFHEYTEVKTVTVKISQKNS
HPGD inh – HPGD (human) dehydrogenase inhibition | P15428 | purified HPGD, NADH fluorescence kinetic, PGE2 substrate | Potency, µM, for the others: at the top dose activity change, negative = inhibition, most hits filed as inhibitors | 150,000 tested, 4.3% active; also: % is scaled to controls: 0 for no effect and ±100 for the full control effect
Target sequence (P15428 whole entry, looked up): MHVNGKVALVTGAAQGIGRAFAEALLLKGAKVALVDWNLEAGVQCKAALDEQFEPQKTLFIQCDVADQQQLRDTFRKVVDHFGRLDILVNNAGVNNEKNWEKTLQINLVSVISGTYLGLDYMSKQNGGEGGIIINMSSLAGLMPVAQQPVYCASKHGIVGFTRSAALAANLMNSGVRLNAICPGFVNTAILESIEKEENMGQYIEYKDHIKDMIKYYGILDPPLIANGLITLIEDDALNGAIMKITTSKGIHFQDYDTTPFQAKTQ
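NADH formation kinetics: reaction with 30 uM PGE2 and 1 mM NAD+ (final), 20 nM enzyme, Tris-HCl pH 8 with Tween 20, after 15 min compound preincubation at room temperature. Fluorescence change, last versus first of five reads.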
HTT ATP protect – Huntington cell model cytoprotection by ATP luminescence | PC12 HTT-Q103 induced, cytoprotection, ATP luminescence, 40 h | Potency, µM (highest dose often 56.4 µM), inactives show cytoprotection (ATP increase), hits mostly activators | 230,000 tested, 0.14% active; active = well fitted curve in the direction sought with a large enough effect; inconclusive = small, poorly fitted or top-dose-only effect, or another doubt; inactive = no such curve, though single readings can be large; an effect the other way counts as inactive or inconclusive; also: % of control where 0% means no effect; nearly all actives have a fitted effect of over 45% in size
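ATP quantification (ATPlite) reports survival of PC12 cells in which tebufenozide, 100 nM final, switches on Htt exon 1 with 103 glutamines linked to GFP; compounds are titrated.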
HTT aggregate – reduces HttQ103-GFP aggregates in PC12 cells; 220,000 tested, 1.1% active; AID 1688; PC12 HttQ103-GFP aggregates, Acumen cytometry, 40 h; Potency, µM (doses to about 46.1 µM), for inactives: at the highest dose activity change, negative = inhibition, usual class: inhibitors; active = well fitted curve in the direction sought with a large enough effect; inconclusive = small, poorly fitted or top-dose-only effect, or another doubt; inactive = no such curve, though single readings can be large; an effect the other way counts as inactive or inconclusive; also: % is scaled to controls: 0 for no effect and ±100 for the full control effect; nearly all actives have a fitted effect of over 60% in size
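Aggregates are detected as GFP objects 1–25 µm with signal 6 STDEV over background in lysates of induced PC12 cells. These carry Huntingtin exon 1 with 103 glutamines fused to GFP under an ecdysone promoter; compounds titrated.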
JMJD2E inh – JMJD2E (human) inhibition | 230,000 tested, 1.6% active | AID 2147 | Potency, µM (series often up to 57.1 µM), inactives show at the highest dose activity change, negative = inhibition, most hits filed as inhibitors | JMJD2E catalytic domain, FDH-coupled NADH fluorescence (FDH is formaldehyde dehydrogenase);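 also: 0% = wells with enzyme and -100% = buffer wells without enzyme; nearly all actives have a fitted effect of over 50% in size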
The depositor's hits bear a star; ? = inconclusive; · = no result shown; [ ] = another dose, or the depositor's remark. Only some compounds are listed: those with a hit (about 9.2% of all), similar ones and a draw of the others. Unless noted, calls follow the shape of the dose curve; as a rule, active = well fitted inhibition curve with a large enough effect (not every such curve was filed as active); inconclusive = small, poorly fitted or top-dose-only effect, or another doubt; inactive = no such curve, though single readings can be large or run the other way. Potency is read from the fitted curve at half-maximal effect.

SMILES	LMNA splice mod	ALDH1A1 inh	HPGD inh	HTT ATP protect	HTT aggregate	JMJD2E inh
COc1ccc2c(c1)C(c1ccccc1C)CC(=O)O2 (stereo not given)	·	31.6µM*	?	-10.6%[96.6 µM]	·	·
CC(NS(=O)(=O)c1ccc(Br)cc1)C(=O)NCc1ccco1 (stereo not given)	-39.2%[46 µM]	?	·	·	·	-2.9%
CC(C)NC(=O)CSc1nnc(-c2ccc(F)cc2)c2ccccc12	·	-7.8%	·	12.6µM*	25.3%	-1.7%
O=C1CCCN1c1ccc(S(=O)(=O)Oc2ccc(Cl)cc2)cc1[N+](=O)[O-]	-0.4%	-11.9%	7.94µM*	-60.5%	9.1%	6.0%
Cc1c(CCOC(=O)CC23CC4CC(CC(C4)C2)C3)sc[n+]1Cc1ccccc1	3.5%	?	5.8%	-60.0%	11.2µM*	4.5%
Cc1nnsc1NC(=O)OCc1ccc(Cl)cc1Cl	3.4%	11.7%	-7.1%	-64.8%	?	-2.8%
O=C1CN(c2nnnn2-c2ccccc2)CCN1	-0.5%	-0.2%	-11.2%	11.8%	-17.7%	1.6%
CCCCOC(=O)c1ccc(NC(=O)C2CCCO2)cc1 (stereo not given)	2.3%	-14.8%	-29.6%	-11.6%	-10.9%	17.1%
O=C(N/N=C/c1cc([N+](=O)[O-])ccc1O)C1CCCCC1	-7.2%	-15.1%	-13.7%	-21.2%[10 µM]	10µM*	7.08µM*
CN1CCc2cc(Cl)c(O)cc2[C@@H](c2ccccc2)C1	-12.4%[46 µM]	-6.6%	-19.8%	?	·	6.0%
CCCCNC(=O)c1ccc(N2CCOCC2)c(NS(=O)(=O)c2ccc(OC)cc2)c1	5.9%	8.91µM*	-11.7%	-18.4%[10 µM]	24.9%	-11.1%
Cc1c(C(=O)Nc2ccccc2)sc2nc(-c3cc4ccccc4oc3=O)[nH]c(=O)c12	-8.7%[46 µM]	·	·	·	·	·
CC(C)COC(=O)n1ccc(C(=O)N2CCCCC2)n1	2.4%	-3.0%	10µM*	15.0%	1.2%	-2.8%
O=C1OCC2OC(O)C(O)C(O)C2OC(=O)c2cc(O)c(O)c(O)c2-c2c(O)c(O)c3oc(=O)c4c(c(O)c(O)c5oc(=O)c2c3c54)-c2c1cc(O)c(O)c2O (stereo not given)	·	·	·	2.9%[10 µM]	-25.1%[9.22 µM]	0.562µM*
C=CCOC(=O)C1=C(C)NC(=S)NC1c1cccs1 (stereo not given)	-1.0%	2.24µM*	-6.9%	-0.7%[10 µM]	3.2%	-10.9%
Cc1cc(C(=O)COC(=O)CC2Sc3ccccc3NC2=O)c(C)n1-c1ccccc1 (stereo not given)	5.5%	?	-1.5%	15.6%[10 µM]	-19.9%	2.2%
Cc1cc(C)cc(N(CC(=O)N2CCc3ccccc32)S(=O)(=O)c2c(C)noc2C)c1	0.7%	8.91µM*	-14.0%	11.4%	-3.2%	-4.5%
CN(C)c1ccc(C(=C2C=CC(=[N+](C)C)C=C2)c2c(O)c(S(=O)(=O)O)cc3cc(S(=O)(=O)O)ccc23)cc1	·	3.55µM*	-6.6%	-7.3%[10 µM]	·	·
COc1ccc(OC)c(CCNc2ncnc3onc(-c4ccc(F)cc4)c23)c1	6.1%[46 µM]	·	·	·	·	·
CCCC(=O)Nc1nc(C)c(-c2csc(Nc3ccccc3C)n2)s1	3.8%	10µM*	31.6µM*	-29.2%	23.0%	-8.6%
O=C(C(Cc1ccccc1)n1cccc1)N1CCN(Cc2ccccc2)CC1 (stereo not given)	-8.8%	?	-1.3%	-6.3%	?	-4.2%
Cc1cc(C)cc(N=Cc2ccc([N+](=O)[O-])s2)c1	?	?	-9.5%	·	-6.5%	?
COc1ccc(-c2nc3c(c4c2C[C@H](c2ccccc2)OC4)CN(S(=O)(=O)c2ccc(C)cc2)CC3)c(C)c1	?	?	-3.9%	-3.9%[10 µM]	·	9.4%[11.4 µM]
COC(=O)[C@@H]1C[C@@]2(O)[C@H](O)[C@H](O)[C@H](O)C[C@H]2N1Cc1c(F)cccc1Cl	·	?	2.9%	-29.2%	·	-4.8%
O=S(=O)(NCc1cccs1)c1cccc(S(=O)(=O)N2CCCCC2)c1	?	8.91µM*	-16.4%	4.7%[10 µM]	-14.1%	-9.8%
SMILES	LMNA splice mod	ALDH1A1 inh	HPGD inh	HTT ATP protect	HTT aggregate	JMJD2E inh
c1ccc2c(CN3CCN(Cc4c[nH]c5ccccc45)CC3)c[nH]c2c1	·	-11.2%[13.5 µM]	-12.4%	2.8%[10 µM]	·	·
O=C(COc1ccccc1[N+](=O)[O-])NNC(=O)Nc1cccc2ccccc12	?	?	·	-15.5%	12.6%	?
Cc1c(C(=O)Nc2ccc(Br)cc2)cnn1C	-14.2%	15.5%	-15.1%	-21.6%[10 µM]	-23.9%	9.7%
CC1(C)CC(=O)C2=C(C1)Nc1ccccc1N=C2	-0.9%	1.78µM*	-12.0%	35.9%[1.9 µM]	-7.6%	?
O=C(C(Cc1ccccc1)n1cccc1)N1CCCCCC1 (stereo not given)	-6.3%	-1.5%	28.2µM*	1.2%	2.2%	-5.7%
C=C1C(=O)C=C2CN(C(=O)c3ccccc3)[C@@](Cc3ccc(OC)cc3)(C(=O)OC)[C@@H]12	·	?	7.08µM*	-115.5%	·	?
COc1ccc(C2N(C(=O)N3CCOCC3)CCN2S(=O)(=O)c2ccc(C)cc2)cc1 (stereo not given)	16.5%	-11.2%	-2.5%	-9.6%	-11.2%[9.22 µM]	0.0%
CSc1ccc(OC2CCCCC2NS(=O)(=O)c2ccccc2)cc1 (stereo not given)	?	1.26µM*	-13.6%	36.7%[10 µM]	12.3%	7.8%
O=C(Cn1c(=O)oc2cc(S(=O)(=O)N3CCCC3)ccc21)NCc1ccccn1	-7.5%	17.8µM*	-6.3%	-6.1%	-4.3%	-1.2%
O=C(Nc1sc2c(c1C(=O)O)CCC2)c1cccs1	?	?	25.1µM*	-9.5%[10 µM]	-15.6%	-10.2%
CCOc1ccc(S(=O)(=O)N/N=C2/CCCC(=O)C2)cc1	-6.5%	?	-6.1%	34.4%[10 µM]	32.0%	-9.7%
Cc1ccccc1N1CCN(Cc2c[nH]c3ccccc23)CC1	?	-6.4%	-2.8%	-52.9%[10 µM]	22.4µM*	-27.3%
CC(C)NC(=O)N1CC[C@@]2(CCCN(C(=O)Oc3ccccc3)C2)C1	·	30.2%	-1.4%	?	·	·
CCCCc1nc2c(c3c1C[C@H](C)OC3)CN(C(=O)c1cccnc1)CC2	?	6.4%[13.5 µM]	-18.5%	9.6%[10 µM]	·	8.2%[11.4 µM]
COc1cccc2c1C(CO)N1C(C#N)C3CC(C(=O)O)C(C1C2)N3C (stereo not given)	·	·	·	-54.7%[10 µM]	1.12µM*	-5.3%
Cc1ccc(/C=N/NC(=O)CSc2nnc(-c3ccccc3)n2-c2ccc(Cl)cc2)o1	19.4%	?	-1.3%	9.6%[10 µM]	15.7%	-3.6%
Cc1ccc(/C=N/NC(=O)CSc2nnc(-c3ccc(Cl)cc3)n2-c2ccc(Cl)cc2)o1	18.8%	10µM*	-3.9%	10.0%[10 µM]	8.1%	7.5%
